The subject of the experiment is astro (control astrocytes). Nature of the experiment: Drug repurposing screens with cells derived from glioblastoma tumor samples (AID 1345199). Further: nearly all actives have a fitted effect of over 40% in size. As to conditions: viability, ATP luminescence, 48 h; series mostly up to 45.9 µM. In outline:
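Primary testing used CD133+ neurospheres from four GBM patients, seven concentrations, 48 h exposure and ATP-based viability; confirmation added three slower-growing patient lines.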

Results filed as inconclusive are left out. Activity calls are given as the source filed them. The call rests on the fitted dose curve; in most records, active means well fitted inhibition curve with a large enough effect; inconclusive means small, poorly fitted or top-dose-only effect; inactive means flat fitted curve, though single readings scatter.
Potency means the concentration at half of the fitted maximal effect.

For `Nc1nc(Cl)nc2c1ncn2[C@@H]1O[C@H](CO)[C@@H](O)[C@@H]1F`, the Potency is 10 µM (active).

The values are drawn from PubChem BioAssay (NCATS).
